Most compounds without a hit are left out; they make up all but 1.4% or so of the library.
Bim-Bcl-B – human Bim-Bcl-B interaction inhibition. bead-based flow cytometry, Bim peptide-Bcl-B binding. 0.073% of 190,000 active. Q9HD36. inhibition, % at 10 µM
Wee1 stabilizer – human Wee1 degradation inhibition, primary screen; P30291; HeLa Luc-Wee1K328M stability, luciferase luminescence; 100% = proteasome inhibitor MG132 effect; reporter increase, % at 5 µM; 1.2% of 220,000 active; AID 1321;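 active = activation above the mean of all tested compounds plus 3 SD, set per screening run, cut at about 8.8% in these data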;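 also: cells exposed to compound for 20 h before luminescence read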
Bim-Bfl-1 – human Bim-Bfl-1 interaction inhibition | 0.12% of 190,000 active | Bead-based flow cytometry, Bim-Bfl-1 binding inhibition | inhibition, % at 10 µM
Bcl-W Bim block – human Bim-Bcl-W interaction inhibition | 0.02% of 190,000 active | Q92843 | bead-based flow cytometry, Bim peptide-Bcl-W binding | AID 952 | inhibition, % at 10 µM;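 also: higher means less fluorescent Bim peptide bound to Bcl-W beads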
Bcl-2 Bim block – disrupts Bim peptide binding to human Bcl-2. inhibition, % at 10 µM. P10415. Bead-based flow cytometry, Bim peptide-Bcl-2 binding. 0.06% of 190,000 active; in the data active = inhibition above about 40%
Bcl-XL Bim block – disrupts Bim peptide binding to human Bcl-XL; bead flow cytometry, fluorescence; inhibition, % at 10 µM; Q07817; AID 1007; 0.04% of 190,000 active
Wee1 stab conf – confirmation of human Wee1 degradation inhibitors; 4% of 1,100 active; activation, % at 5 µM; HeLa Luc-Wee1K328M degradation, luminescence; vehicle 0%, proteasome-blocked wells 100%; shares compounds with Wee1 stabilizer; in the data active = activation above about 8.9%
Large screens that a line does not name were inactive (follow-up assays come after a bar, where shown). Rule as the data show it, unless noted: active = inhibition above about 40%.

COc1ccc(-n2nc([N+](=O)[O-])c(=NCCc3ccc(C)cc3)n2O)cc1	Wee1 stabilizer 25 | Wee1 stab conf inactive
COc1ccc(NC(=O)CC(NCc2ccccn2)C(=O)O)cc1 (stereo not drawn)	none
Cc1ccc2nc(-c3ccc(NC(=O)c4ccco4)cc3)[nH]c2c1	Wee1 stabilizer 29.3 | Wee1 stab conf inactive
CCCCOC(=O)CCc1c(C)[nH]c(=O)c(C#N)c1C	none
O=C(CSc1nc2ccccc2[nH]1)NC1CCCC1	none
COc1ccc(-c2nc(-c3ccc(O)cc3O)cs2)cc1OC	Wee1 stabilizer 13 | Wee1 stab conf inactive
COc1cc([N+](=O)[O-])ccc1NC(=O)Cn1ccsc1=N	none
O=C(NCCCn1ccnc1)c1cc2ccccc2oc1=O	Wee1 stabilizer 13 | Wee1 stab conf inactive
COc1ccc(CC(=O)NC(C)c2nnc(SCC(=O)Nc3ccccc3)n2C)cc1 (stereo not drawn)	none
COc1ccc(-c2noc(CN(C)Cc3ccc(C)o3)n2)cc1	Wee1 stabilizer 12.4 | Wee1 stab conf inactive
Cc1ccc2nc3c(cc(C(=O)NCCCn4ccnc4)n3C)c(=O)n2c1	Wee1 stabilizer 23 | Wee1 stab conf inactive
O=C(CNC(=O)c1cccs1)NCC(=O)OCc1ccccc1Br	none
O=C(NCCCNC(=O)c1cncc(O)c1)c1cncc(O)c1	none
CCCCOc1ccc(-c2[nH]ncc2C=O)cc1	Wee1 stabilizer 15 | Wee1 stab conf inactive

Compound activity as filed in PubChem.
